An excerpt weighted towards active compounds, which were near 4.6% of everything screened.
Epigenetic reg: epigenetic control regulation, reporter derepression; Potency, µM (titrated, usually from 53.9 µM), without a hit: top-dose GFP activation, actives largely listed as activators; 280,000 compounds, 0.2% hits; AID 1865; murine LDR cells, GFP reporter derepression, 30 h; active = well fitted activation curve with a large enough effect; also: potency is read from the fitted curve at half-maximal effect; % of control where 0% means no effect; nearly all actives have a fitted effect of over 60% in size
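Murine LDR cells bearing a silenced CMV-driven GFP reporter were exposed to compound for 30 h at 37 C. After PBS washes, GFP-positive cells (20-120 um objects) counted by laser-scanning microplate cytometry.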
TRHR PAM: TRH receptor (human) allosteric enhancement; P34981; TRHR cells, fluo-8 calcium fluorescence, EC20 TRH enhancement; enhancement, % at 2 µM; 360,000 compounds, 0.66% hits; AID 493056; in the data active = enhancement above about 30%; also: 0% is about no effect
Target sequence (P34981 whole entry, looked up): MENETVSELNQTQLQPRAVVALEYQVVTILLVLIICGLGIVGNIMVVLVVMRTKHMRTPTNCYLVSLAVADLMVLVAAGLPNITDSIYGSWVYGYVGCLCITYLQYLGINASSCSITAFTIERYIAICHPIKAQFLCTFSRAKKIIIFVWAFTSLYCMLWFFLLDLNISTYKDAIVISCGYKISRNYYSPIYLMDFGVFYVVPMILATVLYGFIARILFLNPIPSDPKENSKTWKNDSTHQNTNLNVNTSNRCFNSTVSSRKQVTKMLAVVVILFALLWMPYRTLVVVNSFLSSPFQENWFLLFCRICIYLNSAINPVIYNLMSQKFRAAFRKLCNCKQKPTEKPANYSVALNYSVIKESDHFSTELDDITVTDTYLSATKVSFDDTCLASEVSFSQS
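Enhancer read-out: after compound pinning and an initial kinetic agonist-mode read, an EC20 of TRH (10 nM final) was injected and fluo-8 calcium signal (Ex 480/Em 530) followed at 1 s/cycle for 100 cycles in TRHR-expressing cells.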
D1 ag: human D1 receptor agonism | HEK293 T-REx D1 cells, calcium flux, agonist mode | 360,000 compounds, 1% hits | activation, % at 2 µM | P21728; also: 0% is about no effect
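Inducible HEK293 T-REx D1 cells, force-coupled to calcium signalling, were plated at 4000 cells/well with tetracycline and held overnight at 30 C. After no-wash calcium dye loading, compound-evoked calcium rise over 180 s flagged agonists.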
TRHR ag: activates the human TRH receptor. P34981. TRHR cells, calcium flux fluo-8, FDSS agonist mode. activation, % at 2 µM. 360,000 compounds, 0.18% hits; also: 0% is about no effect
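Read-out: compound-evoked intracellular calcium rise in TRHR cells, fluo-8 dye, kinetic FDSS fluorescence at 1 s/cycle following a 10-cycle baseline. Cells cultured overnight before dye loading (30 min–1.5 h, RT).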
D1 potentiator: human D1 dopamine receptor positive modulation; potentiation, % at 10 µM; P21728; AID 504651; HEK293 TREx D1 cells, calcium flux, dopamine EC20 potentiation; 360,000 compounds, 0.036% hits; in the data active = potentiation above about 30%; also: 0% is about no effect
D1 antagonist: blocks dopamine activation of the human D1 receptor; 360,000 compounds, 3.2% hits; activity change, negative = inhibition, % at 10 µM; HEK293 TREx D1 cells, calcium flux, dopamine EC80; hits give low values; in the data active = activity change below about -30%; also: % is scaled to controls: 0 for no effect and ±100 for the full control effect
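Allosteric or orthosteric antagonism assessed as attenuation of the calcium response to EC80 dopamine, added 180 s after compound, in induced HEK293 Trex D1 cells loaded with no-wash calcium dye.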
* marks the source's active call; other numbers are inactive results; x = not tested or not shown; [ ] = remark or other dose. Rule as the data show it, unless noted: active = activation above about 30%; inactive = the rest.

SMILES | Epigenetic reg | TRHR PAM | D1 ag | TRHR ag | D1 potentiator | D1 antagonist
O=C1[C@H]2[C@H]3[C@H](O)[C@H](O)C/C(=N/OCc4ccccc4)[C@@H]3CC[C@@H]2C(=O)N1Cc1ccccc1 | 1%[10.1 µM] | x | x | x | x | x
c1coc(-c2nc3ccccn3c2Nc2ccc3c(c2)OCCO3)c1 | 1% | -7 | 1 | -1 | 2 | -49*
CC(C)(C)OC(=O)NCCCCCc1nnc(SCC(N)=O)o1 | -1% | 2 | 1 | 0 | -5 | -39*
COc1ccc(CCNC(=O)c2c(C)cc(=O)oc2C)cc1OC | -1% | -4 | 7 | 0 | 0 | 30
CCn1cc(C(=O)N(C)c2cc(C)ccc2C)c2cc(OC)c(OC)cc2c1=O | 10% | 6 | 2 | -1 | 3 | -34*
COc1cc(Cl)c(CN2CCC(CO)(CCOc3ccccc3)CC2)cc1OC | x | 13 | 13 | 0 | -7 | -1
O=S(=O)(c1ccc2c(c1)OCCO2)N1CCN(S(=O)(=O)c2ccccc2OC(F)(F)F)CC1 | x | 1 | 7 | 1 | -3 | -25
CCCCc1ccc(NC(=O)COc2cccc3c(=O)n(C)ccc23)cc1 | 5% | 14 | 2 | 0 | -2 | x
Cc1ccc(-n2ncc3c(NCCc4ccc(S(N)(=O)=O)cc4)ncnc32)cc1 | 0% | -4 | -3 | 0 | -4 | -48*
COc1cccc(-c2noc(C3CCCN(C(=O)CC(C)(C)C)C3)n2)c1 (centres undefined) | 2% | 7 | 2 | 0 | -6 | -67*
COc1ccc2nc3sc(C(=O)Nc4cc(Cl)c(OC)cc4OC)cc3cc2c1 | 7% | 3 | 3 | 1 | 2 | -4
CCCCOC(=O)c1ccc(OC(=O)c2sc3ncn(Cc4ccccc4Cl)c(=O)c3c2C)cc1 | 0% | -6 | 2 | 0 | -2 | 8
CC12CCC(=O)N1C(C(=O)NNC(=O)c1ccccc1Cl)CS2 (centres undefined) | x | 4 | 1 | 0 | -6 | -52*
CCN1CCN(c2cc3c(cc2F)c(=O)c(S(=O)(=O)c2ccc(OC)cc2)cn3CC)CC1 | -1% | 18 | -1 | 0 | 3 | 0
Cc1ccc(-n2c(C)nn(-c3ncc(C(F)(F)F)cc3Cl)c2=O)cc1 | -1% | -3 | 0 | 0 | -5 | -47*
CC(=O)c1c(C)oc2c1cc(NS(=O)(=O)c1ccc(Br)cc1)c1ccccc12 | 0% | -7 | 5 | 0 | 2 | -32*
Cc1ccc(C(=O)NCC(=O)NCC(=O)OCC(=O)c2ccc(F)cc2)cc1 | -8% | -1 | 2 | -1 | -3 | -52*
CCCNC(=O)c1ccc2c(=O)c(O)c(-c3ccc(OC)cc3)[nH]c2c1 | 1% | -5 | 1 | 2 | -8 | -35*
COC(=O)c1cccc(-n2c(C)cc(C=O)c2C)c1 | 2% | -5 | 3 | -2 | -4 | -30*
Cc1cccc(C(=O)N2CCc3cc(CNS(=O)(=O)c4cccs4)ccc32)c1 | -3% | 1 | 8 | -1 | -1 | -32*
O=C(C[n+]1cc(-c2ccc(Cl)c(Cl)c2)n2c1CCC2)N1c2ccccc2Sc2ccccc21 | -1% | -7 | 1 | -1 | -7 | -39*
Cc1ccc(N(C)C(=O)Cn2cnc3onc(-c4ccc(F)cc4)c3c2=O)cc1C | -1% | 13 | 0 | 1 | 6 | 2
COc1ccc(NC(=O)CCS(=O)(=O)c2nc(-c3cccs3)cc(C(F)(F)F)n2)cc1 | 0% | 0 | 0 | 0 | 0 | 10
C=Cc1ccc(CSc2nc(-c3ccccc3C)nc3c2Cc2c(CO)cnc(C)c2O3)cc1 | 2% | 2 | 1 | 1 | -5 | 1
CCC(C)NCCOCCOc1ccc(Cl)c2ccccc12 (centres undefined) | 1% | -1 | 58* | 5 | 0 | -45*
SMILES | Epigenetic reg | TRHR PAM | D1 ag | TRHR ag | D1 potentiator | D1 antagonist
COc1ccc(/C=N/NC(=O)c2nnn(-c3nonc3N)c2-c2cccc(OC)c2)cc1 | x | 30 | 99* | 8 | 14 | 5
CCN(CC)S(=O)(=O)c1cccc(-c2n[nH]c(=S)n2/N=C/c2ccc(OC)cc2)c1 | -1% | 0 | 0 | 0 | 0 | -2
Cc1noc(C)c1C(=O)Nc1nc(-c2ccc([N+](=O)[O-])cc2)cs1 | x | -6 | 25 | 0 | -8 | -51*
COc1ccc(-[n+]2c(C)cc(/C=C3\Sc4ccccc4N3C)cc2C)cc1 | 3.2µM* | 66* | 78* | 73* | 6 | 27
CCN(C(=O)COC(=O)c1ccccc1SCC(=O)NC1CCCCCCC1)C1CCS(=O)(=O)C1 (centres undefined) | 1% | 8 | 0 | 1 | -1 | 13
C[C@@H](c1ccccc1)N1C(=O)[C@H]2[C@H]3[C@H](O)[C@H](O)C/C(=N/NC(=O)OCc4ccccc4)[C@@H]3CC[C@@H]2C1=O | 0%[10.1 µM] | x | x | x | x | x
CC(=O)c1ccc(N2CCN(C(=O)c3cc4c(s3)-c3ccccc3OC4)CC2)cc1 | 0% | -1 | 0 | 0 | -5 | -64*
COc1cccc(-c2cc(C(F)(F)F)n3nc(C)c(-c4ccccc4)c3n2)c1 | 16% | 4 | 6 | 1 | 0 | 16
COc1ccc(-c2nc(-c3ccccc3)oc2Nc2c(C)cccc2C)cc1 | 0% | x | x | x | x | x
COc1ccc(N2C(=O)CC(Nc3cccc([N+](=O)[O-])c3)C2=O)cc1 (centres undefined) | -7% | -6 | 6 | 0 | -2 | -33*
CCOc1ccc(/C=C/C(=O)OCC(=O)NCCc2ccc(OCC)c(OCC)c2)cc1OC | x | -2 | 0 | 0 | -2 | 10
CCOC(=O)C1=NN(C(=O)Cc2ccccc2)C(O)(c2ccc(Cl)cc2)C1 (centres undefined) | 1% | 4 | 6 | 0 | 2 | 40
O=C(O)COc1cccc(-c2ocnc2-c2nc(-c3ccccc3)c(-c3ccccc3)o2)c1 | -1% | x | x | x | x | x
O=CN1CCc2c([nH]c3ccccc23)C1c1cccc2cccnc12 (centres undefined) | 0% | x | x | x | x | x
Cc1cc(C)n2nc(CNC(=O)c3ccccc3Cl)nc2n1 | 5% | -4 | 1 | 1 | -5 | -4
CC(C)NC(=O)c1ccccc1NS(=O)(=O)c1ccc(Br)s1 | x | -4 | 5 | 0 | -5 | -16
CN(C)S(=O)(=O)c1ccc(Cl)c(NC(=O)CSc2nnnn2-c2ccc(O)cc2)c1 | 11% | 11 | 15 | -1 | 4 | -32*
CSc1ccc(/C=C/C(=O)OCC(=O)N2CCN(S(=O)(=O)c3ccc(C)cc3C)CC2)cc1 | x | -4 | 12 | 1 | -3 | -33*

Compound activity as filed in PubChem.
